# Measured values published in PubChem BioAssay (NCI).
# Several values for one entry are separate records, joined by “and”; a condition that tells them apart may be missing. Equal entries are not always repeated. This is part of a sample that, as a whole, favours compounds with a hit. Of some 83,000 tested, about 20% had one in any assay.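 Each cell line was grown in a 96-well plate and treated with one concentration of compound for 48 hours. Values below 10 were considered active.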 Activity calls are given as the source filed them.
# Tests used:
# Test in all cases: NCI-60 one-dose screen, 48 h (100 = growth as untreated, 0 = no growth, -100 = all killed)
# MOLT-4 leukemia = tested on: MOLT-4 leukemia
# SR leukemia = tested on: SR leukemia
# RPMI-8226 leukemia = tested on: RPMI-8226 leukemia
# OVCAR-8 ovarian = conditions: 10 µM unless noted
# OVCAR-5 ovarian = tested on: OVCAR-5 ovarian
# OVCAR-4 ovarian = tested on: OVCAR-4 ovarian
# SK-OV-3 ovarian = conditions: 10 µM unless noted
# IGROV1 ovarian = tested on: IGROV1 ovarian
# OVCAR-3 ovarian = tested on: OVCAR-3 ovarian
# HS 578T breast = tested on: HS 578T breast
# NCI/ADR-RES ovarian = tested on: NCI/ADR-RES ovarian
# T-47D breast = tested on: T-47D breast
# BT-549 breast = tested on: BT-549 breast
# MDA-MB-435 melanoma = tested on: MDA-MB-435 melanoma
# SW-620 colon = conditions: 10 µM unless noted
# MCF7 breast = tested on: MCF7 breast
# HCT-116 colon = tested on: HCT-116 colon
# HCC-2998 colon = tested on: HCC-2998 colon
# KM12 colon = tested on: KM12 colon
smiles,measurement,setting,value
CC[C@H](CC[C@@H](C)[C@H]1CC[C@H]2[C@@H]3CC[C@H]4C[C@]5(CC[C@]4(C)[C@H]3CC[C@]12C)OO[C@](C)(C(F)(F)F)O5)C(C)C,growth,MOLT-4 leukemia; 10 µM unless noted,95% (inactive)
same,growth,SR leukemia; 10 µM unless noted,93.9% (inactive)
same,growth,RPMI-8226 leukemia; 10 µM unless noted,98.3% (inactive)
same,growth,OVCAR-8 ovarian,97% (inactive)
same,growth,OVCAR-5 ovarian; 10 µM unless noted,74.3% (inactive)
same,growth,OVCAR-4 ovarian; 10 µM unless noted,88.4% (inactive)
same,growth,SK-OV-3 ovarian,89.9% (inactive)
same,growth,IGROV1 ovarian; 10 µM unless noted,79.3% (inactive)
same,growth,OVCAR-3 ovarian; 10 µM unless noted,93.2% (inactive)
same,growth,HS 578T breast; 10 µM unless noted,99.8% (inactive)
same,growth,NCI/ADR-RES ovarian; 10 µM unless noted,98% (inactive)
same,growth,T-47D breast; 10 µM unless noted,87.9% (inactive)
same,growth,BT-549 breast; 10 µM unless noted,82.2% (inactive)
same,growth,MDA-MB-435 melanoma; 10 µM unless noted,96.9% (inactive)
same,growth,SW-620 colon,92.4% (inactive)
same,growth,MCF7 breast; 10 µM unless noted,93.2% (inactive)
same,growth,HCT-116 colon; 10 µM unless noted,98.3% (inactive)
same,growth,HCC-2998 colon; 10 µM unless noted,104% (inactive)
same,growth,KM12 colon; 10 µM unless noted,91.4% (inactive)
O=C(O)C1C(C(=O)O)C2(Cl)C(Cl)=C(Cl)C1(Cl)C2(Cl)Cl (stereo not drawn),growth,MOLT-4 leukemia; 10 µM unless noted,115% (inactive) and 106% (inactive)
same,growth,SR leukemia; 10 µM unless noted,104% (inactive) and 118% (inactive)
same,growth,RPMI-8226 leukemia; 10 µM unless noted,94% (inactive) and 115% (inactive)
same,growth,OVCAR-8 ovarian,107% (inactive) and 101% (inactive)
same,growth,OVCAR-5 ovarian; 10 µM unless noted,91.4% (inactive) and 108% (inactive)
same,growth,OVCAR-4 ovarian; 10 µM unless noted,105% (inactive) and 110% (inactive)
same,growth,SK-OV-3 ovarian,103% (inactive) and 107% (inactive)
same,growth,IGROV1 ovarian; 10 µM unless noted,109% (inactive) and 118% (inactive)
same,growth,OVCAR-3 ovarian; 10 µM unless noted,99.8% (inactive) and 112% (inactive)
same,growth,HS 578T breast; 10 µM unless noted,116% (inactive)
same,growth,NCI/ADR-RES ovarian; 10 µM unless noted,111% (inactive) and 106% (inactive)
same,growth,T-47D breast; 10 µM unless noted,98.7% (inactive)
same,growth,BT-549 breast; 10 µM unless noted,104% (inactive) and 107% (inactive)
same,growth,MDA-MB-435 melanoma; 10 µM unless noted,100% (inactive) and 106% (inactive)
same,growth,SW-620 colon,98.5% (inactive) and 101% (inactive)
same,growth,MCF7 breast; 10 µM unless noted,104% (inactive) and 96.8% (inactive)
same,growth,HCT-116 colon; 10 µM unless noted,101% (inactive) and 107% (inactive)
same,growth,HCC-2998 colon; 10 µM unless noted,102% (inactive)
same,growth,KM12 colon; 10 µM unless noted,100% (inactive) and 105% (inactive)
CO/N=C1\CC[C@]2(C)[C@H]3CC[C@]4(C)C(=O)CC[C@H]4[C@@H]3C[C@@H]3SC(N)=N[C@@]32C1,growth,MOLT-4 leukemia; 10 µM unless noted,86.1% (inactive)
same,growth,SR leukemia; 10 µM unless noted,71.8% (inactive)
same,growth,RPMI-8226 leukemia; 10 µM unless noted,93.2% (inactive)
same,growth,OVCAR-8 ovarian,105% (inactive)
same,growth,OVCAR-5 ovarian; 10 µM unless noted,105% (inactive)
same,growth,OVCAR-4 ovarian; 10 µM unless noted,90.9% (inactive)
same,growth,SK-OV-3 ovarian,122% (inactive)
same,growth,IGROV1 ovarian; 10 µM unless noted,101% (inactive)
same,growth,OVCAR-3 ovarian; 10 µM unless noted,85.5% (inactive)
same,growth,HS 578T breast; 10 µM unless noted,102% (inactive)
same,growth,NCI/ADR-RES ovarian; 10 µM unless noted,99.6% (inactive)
same,growth,T-47D breast; 10 µM unless noted,84.4% (inactive)
same,growth,BT-549 breast; 10 µM unless noted,106% (inactive)
same,growth,MDA-MB-435 melanoma; 10 µM unless noted,91.5% (inactive)
same,growth,SW-620 colon,106% (inactive)
same,growth,MCF7 breast; 10 µM unless noted,89.1% (inactive)
same,growth,HCT-116 colon; 10 µM unless noted,87.2% (inactive)
same,growth,HCC-2998 colon; 10 µM unless noted,103% (inactive)
same,growth,KM12 colon; 10 µM unless noted,97.7% (inactive)
O=C(O)CCCc1ccc(N(CCCl)CCCl)cc1,growth,MOLT-4 leukemia; 10 µM,73.4% (inactive) and 35.5% (inactive)
same,growth,MOLT-4 leukemia; 75 µM,6.72% (active)
same,growth,SR leukemia; 10 µM,44.8% (inactive) and 19.5% (inactive)
same,growth,SR leukemia; 75 µM,5.82% (active)
same,growth,RPMI-8226 leukemia; 10 µM,84.4% (inactive) and 90.7% (inactive)
same,growth,RPMI-8226 leukemia; 75 µM,7.4% (active)
same,growth,OVCAR-8 ovarian,87.5% (inactive)
same,growth,OVCAR-5 ovarian; 10 µM,97.7% (inactive) and 81.1% (inactive)
same,growth,OVCAR-5 ovarian; 75 µM,66.4% (inactive)
same,growth,OVCAR-4 ovarian; 10 µM,102% (inactive) and 107% (inactive)
same,growth,OVCAR-4 ovarian; 75 µM,83.2% (inactive)
same,growth,IGROV1 ovarian; 10 µM,80.2% (inactive)
same,growth,IGROV1 ovarian; 75 µM,50.9% (inactive)
same,growth,OVCAR-3 ovarian; 10 µM,111% (inactive) and 108% (inactive)
same,growth,OVCAR-3 ovarian; 75 µM,18.9% (inactive)
same,growth,HS 578T breast; 10 µM,120% (inactive) and 113% (inactive)
same,growth,HS 578T breast; 75 µM,-4.49% (active)
same,growth,NCI/ADR-RES ovarian; 10 µM,96.3% (inactive) and 89% (inactive)
same,growth,NCI/ADR-RES ovarian; 75 µM,31% (inactive)
same,growth,T-47D breast; 10 µM,87.2% (inactive) and 74.8% (inactive)
same,growth,T-47D breast; 75 µM,27.3% (inactive)
same,growth,BT-549 breast; 10 µM,86.7% (inactive) and 96.5% (inactive)
same,growth,BT-549 breast; 75 µM,11.7% (inactive)
same,growth,MDA-MB-435 melanoma; 10 µM,102% (inactive) and 97.9% (inactive)
same,growth,MDA-MB-435 melanoma; 75 µM,38.8% (inactive)
same,growth,MCF7 breast; 10 µM,80.9% (inactive) and 68.4% (inactive)
same,growth,MCF7 breast; 75 µM,24.9% (inactive)
same,growth,HCT-116 colon; 10 µM,84.4% (inactive) and 87% (inactive)
same,growth,HCT-116 colon; 75 µM,32.1% (inactive)
same,growth,HCC-2998 colon; 10 µM,85.1% (inactive) and 87.7% (inactive)
same,growth,HCC-2998 colon; 75 µM,6.85% (active)
same,growth,KM12 colon; 10 µM,105% (inactive) and 98% (inactive)
same,growth,KM12 colon; 75 µM,65.3% (inactive)
Clc1ccc(COC(Cn2ccnc2)c2ccc(Cl)cc2Cl)c(Cl)c1 (stereo not drawn),growth,MOLT-4 leukemia; 10 µM unless noted,41.5% (inactive) and 45.3% (inactive)
same,growth,SR leukemia; 10 µM unless noted,65% (inactive)
same,growth,RPMI-8226 leukemia; 10 µM unless noted,41.2% (inactive) and 54.6% (inactive)
same,growth,OVCAR-8 ovarian,38.4% (inactive)
same,growth,OVCAR-5 ovarian; 10 µM unless noted,64.5% (inactive) and -11.4% (active)
same,growth,OVCAR-4 ovarian; 10 µM unless noted,49% (inactive) and 63.2% (inactive)
same,growth,SK-OV-3 ovarian,79.7% (inactive) and 91% (inactive)
same,growth,IGROV1 ovarian; 10 µM unless noted,38.3% (inactive) and 22.3% (inactive)
same,growth,OVCAR-3 ovarian; 10 µM unless noted,48.9% (inactive) and 64.2% (inactive)
same,growth,HS 578T breast; 10 µM unless noted,74.3% (inactive)
same,growth,NCI/ADR-RES ovarian; 10 µM unless noted,21.7% (inactive) and -21.9% (active)
same,growth,T-47D breast; 10 µM unless noted,46.4% (inactive) and 36.5% (inactive)
same,growth,BT-549 breast; 10 µM unless noted,51.8% (inactive) and 40.9% (inactive)
same,growth,MDA-MB-435 melanoma; 10 µM unless noted,8.47% (active) and 20.5% (inactive)
same,growth,SW-620 colon,58.3% (inactive) and 62.2% (inactive)
same,growth,MCF7 breast; 10 µM unless noted,39.3% (inactive) and 35% (inactive)
same,growth,HCT-116 colon; 10 µM unless noted,14.6% (inactive) and 16.1% (inactive)
same,growth,HCC-2998 colon; 10 µM unless noted,47.4% (inactive)
same,growth,KM12 colon; 10 µM unless noted,40.2% (inactive) and 43.2% (inactive)
C[C@@]12CCCc3coc(c31)C(=O)c1cc3c(cc12)C(=O)C1=C(NCCS1(=O)=O)C3=O,growth,MOLT-4 leukemia; 10 µM unless noted,-31.5% (active)
same,growth,SR leukemia; 10 µM unless noted,-13.3% (active)
same,growth,RPMI-8226 leukemia; 10 µM unless noted,-30.4% (active)
same,growth,OVCAR-8 ovarian,-13.1% (active)
same,growth,OVCAR-5 ovarian; 10 µM unless noted,-28.3% (active)
same,growth,OVCAR-4 ovarian; 10 µM unless noted,-89.3% (active)
same,growth,SK-OV-3 ovarian,-12.6% (active)
same,growth,IGROV1 ovarian; 10 µM unless noted,-23.9% (active)
same,growth,OVCAR-3 ovarian; 10 µM unless noted,-47.2% (active)
same,growth,HS 578T breast; 10 µM unless noted,-12.3% (active)
same,growth,NCI/ADR-RES ovarian; 10 µM unless noted,81.5% (inactive)
same,growth,T-47D breast; 10 µM unless noted,-45.9% (active)
same,growth,BT-549 breast; 10 µM unless noted,-51.7% (active)
same,growth,MDA-MB-435 melanoma; 10 µM unless noted,-83.5% (active)
same,growth,SW-620 colon,-43.8% (active)
same,growth,MCF7 breast; 10 µM unless noted,-54.1% (active)
same,growth,HCT-116 colon; 10 µM unless noted,-16.5% (active)
same,growth,HCC-2998 colon; 10 µM unless noted,-30.8% (active)
same,growth,KM12 colon; 10 µM unless noted,4.16% (active)
